Screening data (PubChem BioAssay)
A selection: hits, their analogues and other compounds. The true share with any hit is near 3.7%.
TCR act = Activators of T cell receptors: qHTS campaign | primary human leukocytes, anti-CD3, IL-2 HTRF, 48 h | Potency, µM (top dose mostly 9.22 µM), hits mostly activators | 330,000 tested, under 10 active | AID 504894, 2011
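Primary human leukocytes receive a-CD3 beads and test compound and are incubated 48 hr. Secreted IL-2 is then assayed by HTRF, measuring 665nm acceptor emission after 320nm excitation of the europium donor.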
Nrf2 block = Nrf2 qHTS screen for inhibitors; A549 ARE-Fluc reporter, luciferase luminescence, 18-24 h; Potency, µM (series often up to 46 µM), usual class: inhibitors; 360,000 compounds, 2.1% hits; AID 504444, 2011; note: nearly all actives have a fitted effect of over 60% in size
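In this cell-based qHTS, ARE-driven firefly luciferase in A549 cells reports Nrf2 activity; the luminescent signal after BugLite lysis is the measured value, with a prior CellTiter-Fluor read for cell health.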
ClpP mod = qHTS Assay for Activators of ClpP; ATP-dependent Clp protease proteolytic subunit (Bacillus subtilis (strain 168)), P80244; purified B. subtilis ClpP, FRET peptide cleavage, 20 min; Potency, µM (doses to about 57.5 µM); 340,000 compounds, 1.9% hits; AID 651965, 2013; active = well fitted falling curve with a large enough effect; inconclusive = small, poorly fitted or top-dose-only effect; inactive = no such curve, though single readings can be large or run the other way; note: the source files actives as falling curves though it sought activators and does not explain the sign; nearly all actives have a fitted effect of over 65% in size
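ClpP 10 microg/mL final, pH 8 Tris/KCl buffer with BSA, glycerol, Tween-20; compound pinned in; FRET-FV substrate; RT 20 min; Ex320/Em430; ΔFRET vs ADEP 5.8 microM, DMSO, no enzyme.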
A549 viability = Nrf2 qHTS screen for inhibitors: counterscreen for cytotoxicity. A549 ARE-Fluc cells, CellTiter-Fluor viability, 18-24 h. Potency, µM (series often up to 46 µM), actives largely listed as inhibitors. 390,000 compounds, 0.16% hits. AID 504648, 2011
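A549 ARE-Fluc cells in 5% FBS OPTI-MEM, 5000 cells/well, rested 2 h then exposed to compounds in concentration-response for 18-24 h at 37 °C. Viability by CellTiter-Fluor fluorescence (Ex 405/Em 525) after 30 min; luciferase luminescence (BugLite, 15 min, RT) read afterwards.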
miR-21 reporter = qHTS Assay for Modulators of miRNAs and/orActivators of miR-21. Potency, µM (series often up to 38.3 µM), actives largely listed as activators. HeLa miR-21 FLuc reporter, luciferase, 48 h. 340,000 tested, under 10 active;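 note: miR-21 action dims this reporter so a rising signal means less miR-21 action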
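HeLa cells endogenously expressing miR-21, stably carrying CMV-driven firefly luciferase with a downstream miR-21 binding site, 2000 cells/well. Titrations up to approximately 40 uM, 48 hours; luciferase luminescence read.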
Nrf2 ARE act = qHTS of Nrf2 Activators | AREc32 ARE-luciferase reporter (MCF7-derived line), luminescence, 24 h | 410,000 compounds, 0.31% hits | Potency, µM (series often up to 46.1 µM), actives largely listed as activators; note: nearly all actives have a fitted effect of over 65% in size
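Nrf2 activation is followed as ARE-luciferase induction in the AREc32 line after one day of compound treatment; luminescence is read with Steady-Glo.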
Numbers stand for hits; . = inactive; ? = inconclusive; / = no result shown; [ ] = remark or other dose. Unless noted, calls come from the whole dose curve; as a rule, active = well fitted curve in the direction sought with a large enough effect; inconclusive = small, poorly fitted or top-dose-only effect, or another doubt; inactive = no such curve, though single readings can be large; an effect the other way counts as inactive or inconclusive.

SMILES | TCR act | Nrf2 block | ClpP mod | A549 viability | miR-21 reporter | Nrf2 ARE act
CCc1cccc(NC(=O)C(CC(C)C)NS(=O)(=O)c2ccc3c(c2)oc(=O)n3C)c1 (stereo unspecified) | / | ? | . | . | . | .
Cc1ccc(NCc2ccc(O)c3ncccc23)c(F)c1 | / | 20.6µM | / | . | / | /
Cc1cc(/C=C2\SC(=S)N(Cc3ccco3)C2=O)c(C)n1-c1cccnc1 | . | . | . | . | . | .
CN(C)c1ccc(CNC(=O)CN2C(=O)c3cccnc3Oc3ccc(Cl)cc32)cc1 | / | . | . | . | . | .
CC(OC(=O)c1cccc(NS(C)(=O)=O)c1)C(=O)Nc1ccc2c(c1)OCO2 (stereo unspecified) | . | 23.1µM | . | . | / | .
Cc1ccc(-n2cnc(=O)c3cccnc32)cc1 | . | . | . | / | . | .
O=c1[nH]c(Nc2ccccc2)cc2ccccc12 | . | / | 28µM | . | . | .
CCc1ccc(-n2nc(C)c3c(C(=O)Nc4cccc(C(F)(F)F)c4)cc(C)nc32)cc1 | / | ? | 22µM | ? | . | .
O=C(CCN1CCc2ccccc2CC1)c1ccc2c(c1)OCCO2 | . | 18µM | . | / | ? | ?
CNc1ccc(Br)cc(C(=O)/C=C/c2ccc(Cl)cc2Cl)c1=O | . | ? | / | 20.6µM | . | 8.91µM
CCOc1ccc(OCC(=O)OCC(=O)NCC2CCCO2)cc1 (stereo unspecified) | . | . | . | . | / | .
CCSc1nc2sc3c(c2c(=O)n1-c1ccc(OC)cc1)CCN(C)C3 | . | 23.1µM | / | . | . | .
Cc1cc(Cl)ccc1Oc1nccc(N(C)C)c1C#N | / | 23µM | . | . | . | .
COc1cc2c(cc1OC)C(c1ccc(F)cc1)N(c1ccc(F)cc1)C(=O)C2 (stereo unspecified) | / | . | . | . | . | .
Cc1cc(C)cc(OCC(=O)N(Cc2ccc(N(C)C)cc2)C2CCS(=O)(=O)C2)c1 (stereo unspecified) | . | . | 22µM | . | . | .
NCCNc1ncnc2ccc(-c3ccc4c(c3)OCO4)cc12 | / | . | / | . | / | /
COCc1nnc(NC(=O)c2ccc(S(=O)(=O)N(C)Cc3ccccc3)cc2)o1 | . | ? | / | ? | . | .
COc1c(S(=O)(=O)N2CCN(c3ccc(F)cc3)CC2)ccc(Cl)c1Cl | . | . | . | . | . | .
O=C(/C=C/c1ccc(Cl)cc1)Nc1ccc(CN2CCOCC2)cc1 | . | 21µM | / | ? | . | .
Cn1c2cc(C=O)sc2c2cnn(Cc3ccccc3F)c(=O)c21 | / | . | / | . | / | /
COc1ccccc1CNC(=O)Cn1c(-c2cccs2)cc2cc(F)ccc21 | / | . | 32µM | . | . | .
Cc1ccc2nc(-c3ccc(NC(=O)c4ccc(S(C)(=O)=O)cc4)cc3)sc2c1 | / | / | . | . | . | .
O=C(NCc1ccc(F)cc1)c1cc2c(s1)-c1ccccc1SC2 | / | . | . | . | . | .
COc1ccccc1N1C(=O)C2CC=CC(C)C2C1=O (stereo unspecified) | . | . | 3.2µM | . | . | .
CCNc1nc(NCc2ccccc2)nc(SCC(=O)Nc2ccccc2)n1 | . | 23µM | . | . | . | .
SMILES | TCR act | Nrf2 block | ClpP mod | A549 viability | miR-21 reporter | Nrf2 ARE act
Cc1ccc(S(=O)(=O)/C(C#N)=C/c2c[nH]c3ccccc23)cc1 | . | 16µM | . | . | . | .
N#Cc1nc(-c2ccc(OCc3ccccc3)cc2)oc1N1CCOCC1 | / | / | 28µM | . | . | .
Cc1cc2c(s1)c1cnn(Cc3c(F)ccc(C)c3Cl)c(=O)c1n2C | / | . | / | . | / | /
CNc1ncnc2sc(-c3ccccc3)cc12 | . | ? | 14µM | . | . | .
CCOC(=O)N1CCC2(CC1)OC(=O)C(C)=C2C(=O)NCc1ccccc1OC | / | . | . | . | . | .
O=S(=O)(NC1CCCC1)c1ccc(S(=O)(=O)N2CCc3ccccc32)cc1 | . | 15µM | . | ? | . | .
Cc1cn2c(nc(=O)c3cccnc32)s1 | . | . | 16µM | . | . | .
Cc1cccc(C(=O)NCc2cn3cccc(C)c3n2)c1 | / | . | . | . | . | .
Cc1cc2c(s1)c1cnn(Cc3ccccc3F)c(=O)c1n2Cc1ccccc1F | / | . | / | . | / | /
Nc1cc(C(F)(F)F)ccc1NCCc1ccccn1 | . | . | / | . | . | 12.6µM
CCc1ccc(OCC(=O)NNC(=S)NC(=O)C2CCCCC2)c(Br)c1 | . | . | . | . | . | .
COc1ccc(-c2nc(CSCC(=O)NCCC3=CCCCC3)c(C)o2)cc1OC | . | . | 25.1µM | . | . | .
CCOc1cccc(Nc2ccc([N+](=O)[O-])cn2)c1 | . | . | / | . | . | .
COC(=O)c1ccc([C@H]2Nc3ccc(S(=O)(=O)Nc4ccc(F)cc4)cc3[C@H]3C=CC[C@H]32)cc1 | / | . | . | . | . | .
Oc1ccc(CNc2ccc(C(F)(F)F)cc2F)c2cccnc12 | / | . | / | . | / | /
COc1ccc(S(=O)(=O)Nc2ccc(F)cc2)cc1N(C)S(=O)(=O)c1ccc(Cl)cc1 | . | ? | . | . | . | .
NCCCCCCNS(=O)(=O)c1ccc2c(Cl)cccc2c1 | / | / | . | / | / | /
CCCCc1[nH]c(=O)c(C#N)c2c1CCCC2 | . | . | 25µM | . | . | .
COc1ccc(N2CCN(C(=O)c3nc(SC)ncc3Cl)CC2)cc1 | / | . | . | . | . | .
CCOc1cc(C2c3c(-c4ccccc4O)n[nH]c3C(=O)N2CCc2ccccc2)ccc1O (stereo unspecified) | / | . | . | . | . | .
COc1ccc(C2CC(=O)CCN2S(=O)(=O)c2ccc(C)cc2)cc1 (stereo unspecified) | . | . | . | . | / | .
Cc1c(NC(=O)Cn2[nH]c(=O)c3ccccc3c2=O)c(=O)n(-c2ccccc2)n1C | . | / | . | . | . | .
CSc1ccccc1OCc1cc(C(=O)N2CCc3c(Cl)cccc3C2)no1 | . | 9.2µM | / | . | . | .
Cc1noc(C)c1-c1ccc2ncnc(NCc3cccc(Cl)c3)c2c1 | / | ? | / | . | / | /
CC1Cc2ccccc2N1C(=O)c1ccc(N2CCCCC2)c([N+](=O)[O-])c1 (stereo unspecified) | . | 23.1µM | . | . | . | .
SMILES | TCR act | Nrf2 block | ClpP mod | A549 viability | miR-21 reporter | Nrf2 ARE act
Nc1ccc2nc(-c3ccccc3)[nH]c2c1 | . | ? | ? | . | . | .
COc1cccc(C(=O)Nc2nc(-c3ccncc3)cs2)c1 | . | ? | / | . | . | .
O=C(Nc1ccc(-c2nc3c(ccc4ccccc43)o2)cc1)c1ccco1 | / | . | 12.6µM | .[1.84 µM] | . | .
N#Cc1ccccc1Cn1cc(/C=C/[N+](=O)[O-])c2ccccc21 | . | ? | . | 23µM | ? | .
O=C(Cc1cccs1)Nc1cccc(-c2nnc(-c3ccco3)o2)c1 | . | . | / | . | . | .
Cc1cc(NC(=O)Nc2nnc(N(C)C3CCCCC3)s2)ccc1Br | / | 25.9µM | . | . | . | .
